Results published in article PMC4336329 (PLoS ONE, 2015).
In all, about 310,000 compounds went through this assay and about 14,000 (4.5%) showed an effect of 50% or more. Effects have a minus sign here. The list comes from a sample in which strong results are over-represented; it also holds similar structures and randomly drawn compounds.

target: human ether-à-go-go-related gene (hERG) potassium channel (human, UniProt Q12809); assay: primary screen, population patch clamp on CHO cells stably expressing hERG; higher = less effect of the substance
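Also: peak tail current of the secondary pulse compared with the same well before compound.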

human ether-à-go-go-related gene (hERG) potassium channel, sequence (Q12809 whole entry, looked up): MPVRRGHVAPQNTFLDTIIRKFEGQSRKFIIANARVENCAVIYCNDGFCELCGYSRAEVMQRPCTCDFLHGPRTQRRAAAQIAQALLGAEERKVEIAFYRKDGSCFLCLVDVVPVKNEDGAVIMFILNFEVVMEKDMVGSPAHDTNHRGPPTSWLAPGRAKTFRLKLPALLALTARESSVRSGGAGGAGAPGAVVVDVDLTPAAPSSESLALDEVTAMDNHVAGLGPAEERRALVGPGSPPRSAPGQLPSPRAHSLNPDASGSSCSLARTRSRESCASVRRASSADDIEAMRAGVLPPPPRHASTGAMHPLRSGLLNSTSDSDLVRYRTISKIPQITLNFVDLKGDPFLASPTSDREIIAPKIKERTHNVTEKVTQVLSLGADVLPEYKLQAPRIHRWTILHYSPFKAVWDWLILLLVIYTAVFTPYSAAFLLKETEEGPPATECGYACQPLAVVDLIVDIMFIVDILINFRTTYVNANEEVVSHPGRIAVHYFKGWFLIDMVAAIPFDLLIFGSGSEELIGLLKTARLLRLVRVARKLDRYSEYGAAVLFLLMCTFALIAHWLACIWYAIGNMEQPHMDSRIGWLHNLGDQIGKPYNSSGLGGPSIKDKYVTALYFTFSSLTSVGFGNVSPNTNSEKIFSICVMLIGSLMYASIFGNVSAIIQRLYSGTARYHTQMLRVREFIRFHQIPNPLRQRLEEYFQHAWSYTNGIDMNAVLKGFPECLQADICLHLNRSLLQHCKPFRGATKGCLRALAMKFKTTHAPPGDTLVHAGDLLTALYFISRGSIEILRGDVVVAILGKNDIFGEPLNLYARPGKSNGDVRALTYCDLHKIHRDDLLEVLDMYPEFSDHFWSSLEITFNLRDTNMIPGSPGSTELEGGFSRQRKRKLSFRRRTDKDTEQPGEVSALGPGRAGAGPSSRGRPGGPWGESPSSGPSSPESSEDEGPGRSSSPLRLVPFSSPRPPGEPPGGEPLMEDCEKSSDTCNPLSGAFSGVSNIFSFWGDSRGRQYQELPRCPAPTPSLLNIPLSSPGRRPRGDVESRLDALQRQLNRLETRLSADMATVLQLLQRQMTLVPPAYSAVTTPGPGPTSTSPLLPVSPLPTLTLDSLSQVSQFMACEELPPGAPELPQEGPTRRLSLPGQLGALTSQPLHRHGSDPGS

| SMILES | hERG current change (%, negative = inhibition) at 10uM |
| --- | --- |
| O=C(Nc1cccc(Cl)c1)c1nc[nH]c1C(=O)N1CCN(c2ccccc2)CC1 | 8.06% |
| COc1cccc2sc(=NC(=O)CS(=O)(=O)c3ccc(Cl)cc3)n(C)c12 | -60.8% |
| COc1cccc(/C(O)=C2/C(=O)C(=O)N(Cc3ccco3)C2c2ccncc2)c1 (stereo not drawn) | 15.2% |
| O=C(NCCCn1ccnc1)c1cn(-c2ccccc2)nc1-c1ccc(F)cc1 | -64% |
| COc1ccccc1CCNC(C)CCc1ccc(O)cc1 (stereo not drawn) | -52.5% |
| FC(F)(F)c1cccc(Cc2noc(CN3CCCC3)n2)c1 | 15.6% |
| CN(c1ccc(OC(=O)CC2OC(=O)c3ccccc32)cc1)S(=O)(=O)c1ccccc1 (stereo not drawn) | -8.52% |
| Cc1cc(C(F)(F)F)c2sc(N)nc2n1 | 5.61% |
| O=C(OC(c1ccccc1)c1nccc2ccccc12)c1cc([N+](=O)[O-])cc([N+](=O)[O-])c1 (stereo not drawn) | 22.9% |
| O=[N+]([O-])c1ccc(NCc2ccccn2)nc1 | -5.06% |
| CC(C)CCNC(=S)Nc1ccc2nc3n(c(=O)c2c1)CCCCC3 | -46.2% |
| COc1ccc(NC(=O)CSc2nnc(C3CCCCC3)n2N)cc1OC | 21.9% |
| COc1ccc(NC(C)=O)cc1CNC(=O)CN1CCOCC1 | 19.1% |
| CN(C(=O)CSc1nnc(Cc2ccccc2F)n1N)C1CCS(=O)(=O)C1 (stereo not drawn) | 9.76% |
| Cc1sc(NC(=O)c2ccco2)c(CN2CCN(c3ccccc3)CC2)c1C | 7.18% |
| COc1cccc(C2c3[nH]c4ccccc4c3C[C@H]3C(=O)N(CCCO)CC(=O)N23)c1OC (stereo partly drawn) | -6.83% |
| Nc1nnc(SCC(=O)Nc2cccc(S(=O)(=O)N3CCCCC3)c2)s1 | -12.8% |
| COc1ccccc1CNC(=O)C/C(C)=N/NC(=O)COc1ccc(C)cc1Br | -63.9% |
| COc1ccc([N+](=O)[O-])c(OC)c1C(=O)NC(=O)Nc1nc(C)cc(C)n1 | 18% |
| CC(=O)c1c(N2CCN(c3cccc(Cl)c3)CC2)nc(=S)n(-c2ccccc2)c1C | -68.8% |
| CS(=O)(=O)N1CCN(c2ccc(NC(=O)c3ccc(-c4ccc(Cl)cc4)o3)cc2)CC1 | -10.6% |
| O=C(c1cc2ccccc2o1)N1CCN(Cc2ccc3c(c2)OCO3)CC1 | -22.1% |

| SMILES | hERG current change (%, negative = inhibition) at 10uM |
| --- | --- |
| COc1ccc(S(=O)(=O)NCc2ccc(C(=O)N(C)Cc3ccco3)cc2)cc1 | -19.1% |
| CN(C)CCCOC(=O)c1ccccc1Cl.Cl | -0.792% |
| CN1CCN(c2ccncc2S(=O)(=O)N2CCCCC2)CC1 | 14.7% |
| O=C(CSc1nc(-c2ccccc2)c(-c2ccccc2)[nH]1)NCc1ccco1 | -1.63% |
| CC1(C)CC(NC(=S)NCc2ccco2)CC(C)(C)N1 | 18.9% |
| CCS(=O)(=O)c1ccc(C(=O)Nc2cccc(Cl)c2)c(Cl)c1Cl | -3.97% |
| Cc1ccccc1N1CCN(C2CCCN(C(=O)CCN3CCCO3)C2)CC1 (stereo not drawn) | -0.397% |
| Cc1ccc(CS(=O)Cc2ccc(C(=O)N3CCN(c4ccc(F)cc4)CC3)o2)cc1 (stereo not drawn) | -52.9% |
| CCC(Sc1nc(-c2ccccc2)c(C#N)c(=O)[nH]1)C(=O)Nc1nnc(C)s1 (stereo not drawn) | 1.73% |
| Cc1ccc(C(=O)N/C(=C\c2ccccc2)C(=O)NCc2cccnc2)cc1 | -71.9% |
| CCOC(=O)Nc1ccc2c(c1)N(C(=O)CN(C)C)c1ccccc1CC2.Cl | -7.94% |
| CC(C)(C)n1nnnc1C(c1ccc(Cl)cc1)N(Cc1cccnc1)Cc1ccco1 (stereo not drawn) | -14.7% |
| CCCCCNC(=O)C(C)Sc1ccc(Cl)cc1 (stereo not drawn) | 10.9% |
| COC(=O)c1ccc(CN2CCCC(CO)(Cc3ccccc3F)C2)cc1 (stereo not drawn) | -32.7% |
| Br.Cn1c(=N)n(CC(=O)c2ccc(Cl)c(Cl)c2)c2ccccc21 | -64.1% |
| OCCN(Cc1ccccc1)Cc1ccc(Cl)cc1 | -73% |
| CCCn1c(N)[n+](CC(=O)c2ccco2)c2ccccc21.[Br-] | -11.1% |
| O=C(/C=C/c1ccc(OC(F)F)cc1)OCC(=O)N1CCN(C(=O)c2ccco2)CC1 | -71% |
| COc1ccc(NC(=S)N2CCC(C(=O)c3ccc(C)cc3)CC2)c(OC)c1 | 24.7% |
| COc1ccc(C(=O)N/C(=C\c2ccccc2)C(=O)NCCCn2ccnc2)cc1 | -55.8% |
| O=C(CSCc1ccc([N+](=O)[O-])cc1)NC1CCCCCC1 | -50.8% |
| CN(CC1CCOCC1)C(=O)CC1C(=O)NCCN1Cc1ccc(Cl)c(F)c1 (stereo not drawn) | 10.4% |

| SMILES | hERG current change (%, negative = inhibition) at 10uM |
| --- | --- |
| CCN1CCN(S(=O)(=O)c2ccc(F)c(C(=O)Nc3c(F)cc(F)cc3Br)c2)CC1 | -17.1% |
| CN(C)S(=O)(=O)c1cccc(COC(=O)Cc2c(F)cccc2Cl)c1 | 9.75% |
| O=C(CNC(=S)N(CCCN1CCOCC1)Cc1cccs1)N1CCCC1 | 3.09% |
| CCN(CC(=O)Nc1c(F)cccc1F)C(=O)c1cc(C)nc2ccccc12 | 9.3% |
| COc1ccccc1C(=O)N/C(=C/c1ccc(Br)cc1)C(=O)NCCCn1ccnc1 | -87% |
| COc1ccccc1CN1CCN(C(=O)COc2ccc3ccccc3c2)CC1 | -36% |
| COC(=O)C1CCN(Cc2ccc(C)cc2)CC1 | -22.2% |
| COc1ccc(-n2cc(CNCCc3cscn3)c(-c3ccccc3Cl)n2)cc1 | -64.5% |
| CN(C)C1(CNC(=O)C2CCN(S(=O)(=O)c3cccc(C(F)(F)F)c3)CC2)CCCCC1 | -34.6% |
| Cc1c(Cl)cccc1NC(=O)CN1CCC(NC(=O)C2CCCCC2)CC1 | -0.0286% |
| Cc1ccc2c(c1)c1c(n2CC(O)CN2CCOCC2)CCCC1.Cl (stereo not drawn) | 9.32% |
| Cc1c(C=O)n(C)n(-c2ccccc2)c1=O | 11.5% |
| Cc1cccn2c(=O)c3cc(C(=O)NCCN4CCOCC4)c(=N)n(CCCN4CCOCC4)c3nc12 | 15.2% |
| CCOc1ccc(OCC(O)CN2CCN(S(=O)(=O)c3cccc(C(F)(F)F)c3)CC2)cc1.O=C(O)C(=O)O (stereo not drawn) | 13.7% |
| COc1ccccc1-n1cnc2sc(C)c(C)c2c1=O | 5.71% |
| CCOC(=O)N1CCN(C(=O)CS(=O)(=O)Cc2nc(-c3ccccc3F)oc2C)CC1 | -13.6% |
| Cc1ccc(C(=O)c2coc3ccc(OCC(=O)O)cc23)cc1 | 2.16% |
| Cn1c(-c2ccc(Br)cc2)cnc1NCc1ccc(C#N)cc1.O=C(O)C(=O)O | -76.6% |
| Cc1ccc(S(=O)(=O)Nc2ccc(-c3nc4ccc(C)cc4s3)cc2)cc1 | 2.32% |
| COc1ccc([C@H]2CC(=O)C=C(c3ccc(OC)nc3)C2)cc1 | 14.2% |
| O=C(c1cc2ccccc2oc1=O)N(Cc1ccccc1)C1CCS(=O)(=O)C1 (stereo not drawn) | -12.2% |
| O=C(NCc1ccc(F)cc1)c1cccc2c1C(=O)N(Cc1cccnc1)C2 | -61.8% |

| SMILES | hERG current change (%, negative = inhibition) at 10uM |
| --- | --- |
| COC(=O)c1sccc1NC(=O)c1cc(C)on1 | 4.01% |
| CCCC1=Nc2cc(C(=O)N3CCC(C(N)=O)CC3)ccc2Sc2ccccc21 | 4.75% |
| Cc1ccc2c(C(=O)CN3CCN(C4CCCCC4)CC3)c(C)[nH]c2c1 | -55.1% |
| CSc1cccc(NC(=O)CN(C2CCCCC2)S(C)(=O)=O)c1 | -7.59% |
| CN(C)c1cccc2cccc(N(C)C)c12 | -3.13% |
| Cc1ccc(S(=O)(=O)NCC(c2cccnc2)N2CCc3ccccc32)cc1 (stereo not drawn) | -2.1% |
| OC(CNCc1ccccc1)(c1ccc(F)cc1)c1ccc(F)cc1 | -38.1% |
| Cc1cc(C(=O)C(=O)N(C)C)c(C)n1-c1ccc([N+](=O)[O-])cc1 | -25.7% |
| COc1ccc(-n2c(=S)[nH]c3ccccc32)cc1 | 1.28% |
| Cc1ccc(S(=O)(=O)NCC(=O)NCCc2c[nH]c3ccccc23)cc1C | 3.3% |
| O=C(COc1ccc(Cl)cc1Cl)NCc1ccco1 | 0.837% |
| CC(=O)c1cccc(CN2CCC(CO)(Cc3ccccc3)CC2)c1 | -22.9% |
| O=C(CCc1nnc2ccc(NCc3ccccc3)nn12)N1CCC2(CC1)OCCO2 | 14.4% |
| CC(=O)Nc1ccc(C(=O)CN2C(=O)NC3(CCOc4ccccc43)C2=O)c(F)c1 (stereo not drawn) | -20.5% |
| CC(Oc1ccc2c(-c3ccccc3)cc(=O)oc2c1)C(=O)NCCCn1ccnc1 (stereo not drawn) | -52.5% |
| COC(=O)CC1C(=O)NCCN1Cc1cn(-c2ccc(C)cc2)nc1-c1cccc(C)c1 (stereo not drawn) | -9.55% |
| COc1ccc(C2=NS(=O)(=O)N(C)C(C(=O)NCc3cccs3)=C2)cc1OC | -53.9% |
| CC(C)c1cc(C(=O)N2CCCC(N3CCN(c4ccc(F)cc4)CC3)C2)no1 (stereo not drawn) | -72.1% |
| CC(=O)OCCCN1C(=O)c2cccc3cc(Br)cc(c23)C1=O | 4.74% |
| CCOC(=O)CNC(=O)C(=O)c1c(O)[nH]c2ccccc12 | 9.92% |
| O=C(Nc1cc(Cl)ccc1Oc1ccccc1)c1ccccc1F | -4.45% |
